Assay outcomes deposited in PubChem by National Center for Advancing Translational Sciences (NCATS).
miR-21 reporter – qHTS Assay for Modulators of miRNAs and/orActivators of miR-21 | Potency, µM (top dose mostly 38.3 µM), hits mostly activators | HeLa miR-21 FLuc reporter, luciferase, 48 h | 340,000 tested, under 10 active;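 also: miR-21 action dims this reporter so a rising signal means less miR-21 action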
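Using DMEM plus 10% FBS, HeLa miR-21-FLuc cells are incubated with test compounds (final up to about 40uM) for 48 hours; firefly luciferase signal is then imaged following reagent-mediated lysis.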
TDP1 cell noCPT – qHTS for Inhibitors of human tyrosyl-DNA phosphodiesterase 1 (TDP1): qHTS in cells in absence of CPT | Potency, µM (series often up to 46.2 µM), usual class: inhibitors | DT40 Tdp1-/- hTDP1 cells, no CPT, ATP luminescence, 48 h | 420,000 tested, 15% active; also: nearly all actives have a fitted effect of over 55% in size
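Luminescent ATP content (CellTiter-Glo) served as the growth readout. Knockout chicken DT40 cells expressing human TDP1 were exposed to compounds without camptothecin for a minimum 48 hr at 37 °C.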
TDP1 block – qHTS Assay for Inhibitors of Tyrosyl-DNA Phosphodiesterase (TDP1); Tyrosyl-DNA phosphodiesterase 1 (Homo sapiens), Q9NUW8; recombinant TDP1, AlphaScreen DNA substrate cleavage; Potency, µM (highest dose often 130 µM), usual class: inhibitors; 350,000 tested, 0.28% active; AID 485290, 2010; also: nearly all actives have a fitted effect of over 40% in size
Target sequence (Q9NUW8 whole entry, looked up): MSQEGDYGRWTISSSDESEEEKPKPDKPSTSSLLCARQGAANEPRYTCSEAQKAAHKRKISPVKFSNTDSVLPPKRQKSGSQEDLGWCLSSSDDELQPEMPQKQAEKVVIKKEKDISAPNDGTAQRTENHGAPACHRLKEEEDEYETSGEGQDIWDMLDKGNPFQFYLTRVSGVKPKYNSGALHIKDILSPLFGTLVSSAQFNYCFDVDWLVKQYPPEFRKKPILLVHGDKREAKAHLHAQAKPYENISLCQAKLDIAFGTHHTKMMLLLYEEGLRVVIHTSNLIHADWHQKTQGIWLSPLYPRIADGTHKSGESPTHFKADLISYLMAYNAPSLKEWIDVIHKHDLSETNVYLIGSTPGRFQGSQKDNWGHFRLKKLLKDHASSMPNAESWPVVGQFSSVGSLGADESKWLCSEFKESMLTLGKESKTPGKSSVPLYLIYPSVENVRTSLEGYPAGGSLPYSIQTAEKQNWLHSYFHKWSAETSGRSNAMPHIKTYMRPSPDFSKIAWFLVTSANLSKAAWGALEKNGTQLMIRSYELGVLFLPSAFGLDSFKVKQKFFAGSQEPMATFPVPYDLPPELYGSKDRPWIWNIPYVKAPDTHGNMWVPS
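E. coli-derived human Tdp1, 1 nM final. Cpd preinc 15 min RT; substrate 15 nM final, 5 min RT; AS bead mix 10 ug/ml final, 10 min RT. Signal loss = tyrosine-FITC cleavage. No-enzyme wells = max signal.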
TDP1 cell CPT – qHTS for Inhibitors of human tyrosyl-DNA phosphodiesterase 1 (TDP1): qHTS in cells in presence of CPT. Potency, µM (titrated, usually from 46.2 µM), most hits filed as inhibitors. chicken DT40 Tdp1-/-;hTDP1 cells + 20 nM CPT, ATP luminescence, 48 h. 420,000 tested, 12% active. AID 686979, 2013; also: nearly all actives have a fitted effect of over 55% in size
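Cell growth measured by CellTiter-Glo luminescence after a minimum 48 h, 37 C compound exposure with 20 nM CPT in Tdp1-knockout DT40 cells stably expressing hTDP1, seeded 400/well; qHTS titration format.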
uPA surface inh – qHTS for Inhibitors of Cell Surface uPA Generation; Potency, µM (doses to about 38.3 µM), most hits filed as inhibitors; 330,000 tested, 0.31% active; cell surface uPA generation assay, qHTS; active = well fitted inhibition curve with a large enough effect; inconclusive = small, poorly fitted or top-dose-only effect; inactive = no such curve, though single readings can be large or run the other way; tested in mouse RAW 264.7 cells; also: nearly all actives have a fitted effect of over 55% in size
Of the large screens only hits and unclear results are named; the others gave an inactive call. Only some compounds are listed: those with a hit (about 16% of all), similar ones and a draw of the others. Unless noted, calls follow the shape of the dose curve; as a rule, active = well fitted curve in the direction sought with a large enough effect; inconclusive = small, poorly fitted or top-dose-only effect, or another doubt; inactive = no such curve, though single readings can be large; an effect the other way counts as inactive or inconclusive.

CCOC(=O)c1cc2c(ccn2C)n1CC(=O)N(Cc1ccccc1)c1ccccc1	TDP1 cell noCPT inconclusive, TDP1 cell CPT 23µM
COc1ccc(CCNC(=O)c2cc(S(=O)(=O)N(C)c3ccccc3)ccc2Cl)cc1	TDP1 cell noCPT 7.31µM, TDP1 cell CPT 18.4µM
Cc1ccc(CNC(=O)C2CC(c3cc(C(F)(F)F)cc(C(F)(F)F)c3)=NO2)o1 (stereo unspecified)	miR-21 reporter inconclusive, TDP1 cell noCPT 4.6µM, TDP1 cell CPT 3.3µM, uPA surface inh inconclusive
Cc1ccc(S(=O)(=O)N2CC(O)CC2C(=O)Nc2ccc3c(c2)CCC3)cc1 (stereo unspecified)	TDP1 cell CPT inconclusive
CCCC/C=C/[C@H](C)[C@@](C)(COC(=O)c1ccc(Br)cc1)Cc1ccccc1	none (no result: miR-21 reporter, TDP1 cell noCPT, TDP1 cell CPT, uPA surface inh)
COc1cc2[nH]c(=O)n(Cc3ccc(C(=O)NCc4ccccc4)cc3)c(=O)c2cc1OC	TDP1 cell noCPT inconclusive, TDP1 cell CPT 18µM (no result: uPA surface inh)
COC(=O)c1c(NC(=O)CCS(=O)(=O)c2ccccc2)sc2c1CCN(C)C2	TDP1 cell noCPT 3.7µM, TDP1 cell CPT 5.8µM, uPA surface inh inconclusive
CCN(CC)CCOc1ccc2c(c1)C(=NO)c1cc(OCCN(CC)CC)ccc1-2	TDP1 cell noCPT 18µM, TDP1 cell CPT 18µM, uPA surface inh inconclusive
CC(CNC(=O)c1cccc(Br)c1)n1cncn1 (stereo unspecified)	none (no result: TDP1 block)
COc1ccc(C(=O)CN2CCN(c3cc(C)nc4ccccc34)CC2)cc1	TDP1 cell noCPT 29.1µM, TDP1 cell CPT 25.9µM
CCCNC(=O)C1(C)CCCN(Cc2ccc(C)cc2)C1 (stereo unspecified)	TDP1 cell noCPT inconclusive (no result: miR-21 reporter, TDP1 block, uPA surface inh)
COc1ccc(N=Nc2cc(C)ccc2O)cc1	uPA surface inh inconclusive (no result: TDP1 block)
NC(=O)NC(=O)CSc1cccc(C(F)(F)F)c1	none
Cc1occc1-c1nnc(SCC(=O)NC2CCCC2)n1C	none
Cc1nc(N2CCN(Cc3ccc(Cl)cc3)CC2)c2oc3ccccc3c2n1	TDP1 cell noCPT 16.4µM, TDP1 cell CPT 23.1µM
Cc1cccc(CN2C(=O)CSc3ccc(C(=O)NC4CC4)cc32)c1	TDP1 cell noCPT inconclusive, TDP1 cell CPT 0.73µM
CC(=O)Oc1ccc2c(c1)OC(c1ccccc1)CC21CC(C)(C)NC(=S)N1 (stereo unspecified)	TDP1 cell noCPT 12µM, TDP1 cell CPT 16µM
CC1=CC2C(C(O)CC3(C)C2CC(C)C32OCOC23COCO3)C2(C)C/C(=C\O)C(=O)C=C12 (stereo unspecified)	TDP1 cell noCPT 2.59µM, TDP1 cell CPT 1.64µM (no result: miR-21 reporter, TDP1 block)
Cn1c(SC(C(=O)Nc2ccc(F)cc2)c2ccccc2)nc2ccccc21 (stereo unspecified)	TDP1 cell noCPT inconclusive, TDP1 cell CPT inconclusive
Cc1ccc(C2CCN(C(=O)c3cnn(-c4ccc(C)c(C)c4)c3C3CCN(C(=O)OC(C)(C)C)CC3)C2)cc1 (stereo unspecified)	TDP1 cell noCPT 13µM, TDP1 cell CPT 10.3µM (no result: uPA surface inh)
Cc1[nH]c2ccc(C(=O)NCC(C)(C)N3CCOCC3)cc2c1C	none
Cc1noc(C)c1CCC(=O)N1CCOc2ccc(CN3CCN(c4ccccn4)CC3)cc2C1	TDP1 cell noCPT inconclusive (no result: miR-21 reporter, TDP1 block, uPA surface inh)
Cc1cccc(N2CCN(C(=O)N3CCCCC3)CC2)c1C	none
CCC(CC)COC(=O)C(C#N)c1nc2ccccc2nc1N1CCOCC1 (stereo unspecified)	TDP1 cell noCPT 23µM, TDP1 cell CPT inconclusive
CC(C)c1ccc(-c2noc(C3CCCN(C(=O)c4ccc(F)cc4F)C3)n2)cc1 (stereo unspecified)	TDP1 cell noCPT 21µM, TDP1 cell CPT inconclusive (no result: uPA surface inh)
CC(C)(C)c1ccc(C(=O)C2CCCN(C(=O)c3ccccn3)C2)cc1 (stereo unspecified)	TDP1 cell noCPT inconclusive, TDP1 cell CPT 9.2µM (no result: TDP1 block)
COc1ccc(-c2onc(C)c2C)cc1S(=O)(=O)N1CCN(c2cc(C)ccc2C)CC1	TDP1 cell noCPT 21µM, TDP1 cell CPT inconclusive (no result: uPA surface inh)
CC1C(=O)Nc2ccc(S(=O)(=O)N3CCN(c4cccc(Cl)c4)CC3)cc2NC1=O (stereo unspecified)	TDP1 cell noCPT inconclusive, TDP1 cell CPT 18µM (no result: TDP1 block)
CCc1ccc(C(C)NC(=O)c2cc(C)oc2C)cc1 (stereo unspecified)	TDP1 cell noCPT 23µM, TDP1 cell CPT 21µM
COc1cccc(-n2nc(C(C)=O)c(=O)[nH]c2=O)c1	none
COc1ccc(CN2CCN(Cc3c[nH]c4ccccc34)CC2)cc1OC	none (no result: miR-21 reporter, TDP1 block, uPA surface inh)
C/C(=N\NC(=O)c1cccc(S(=O)(=O)N2CCCC2)c1)c1ccccc1F	none (no result: miR-21 reporter)
CCCN1C(=O)C(O)(C2COC(C)(C)CC2=O)c2ccccc21 (stereo unspecified)	TDP1 cell noCPT 13µM, TDP1 cell CPT 3.66µM
CCCCOC(=O)C(C#N)c1nc2ccccc2nc1N1CCN(Cc2ccc3c(c2)OCO3)CC1 (stereo unspecified)	TDP1 cell noCPT 18µM, TDP1 cell CPT 16µM
Cc1c(C(=O)NCCN2CCOCC2)cnn1-c1nccc(-c2cc3ccccc3o2)n1	none (no result: miR-21 reporter, TDP1 block, uPA surface inh)
CCCS(=O)(=O)NC(=O)C1(C)CCCN(C(=O)c2ccncc2)C1 (stereo unspecified)	none (no result: miR-21 reporter, TDP1 block, uPA surface inh)
COc1cccc(/C=C/C(=O)c2ccc(NS(=O)(=O)c3ccc(C)cc3)cc2)c1	TDP1 cell noCPT 21µM, TDP1 cell CPT 18µM
COc1cc(C)c(CN2CCC3(CCC(CNC(=O)c4ccnn4C)O3)CC2)cc1C (stereo unspecified)	TDP1 cell CPT 16.4µM (no result: miR-21 reporter, TDP1 block, uPA surface inh)
COc1ccccc1C(=O)N1CCN(Cc2c[nH]c3ccccc23)CC1	TDP1 cell noCPT 16µM, TDP1 cell CPT 15µM (no result: TDP1 block)
CCN1CCN(c2ncc3c(n2)CCN(Cc2ccc(OC)c(OC)c2)C3)CC1	none (no result: uPA surface inh)
Cc1ccc(OCC(=O)Nc2ccc(S(=O)(=O)N(Cc3ccccc3)c3ccccc3)cc2)cc1	TDP1 cell noCPT 4.6µM, TDP1 cell CPT 18µM (no result: uPA surface inh)
Cc1c(Cl)cccc1NC(=O)CN1C(=O)COc2ccc(S(=O)(=O)Nc3ccccc3)cc21	TDP1 cell noCPT inconclusive, TDP1 cell CPT inconclusive (no result: uPA surface inh)
COc1ccc2ccccc2c1CNC(C)c1ccccc1 (stereo unspecified)	TDP1 cell noCPT 10µM, TDP1 cell CPT 7.3µM (no result: TDP1 block)
CC(=O)Nc1cccc(-c2ccnc3c2CC(C)(C(=O)NCC2CC2)O3)c1 (stereo unspecified)	TDP1 cell noCPT 2.9µM, TDP1 cell CPT 4.1µM (no result: miR-21 reporter, TDP1 block, uPA surface inh)
COC(=O)C(C#N)c1nc2ccccc2nc1N1CCN(Cc2ccc3c(c2)OCO3)CC1 (stereo unspecified)	none (no result: TDP1 cell noCPT, TDP1 cell CPT, uPA surface inh)
CCOC(=O)N1CCC(NC(=O)c2ccc3c(c2)N(Cc2cc(C)ccc2C)C(=O)c2ccccc2S3(=O)=O)CC1	TDP1 cell noCPT 12µM, TDP1 cell CPT inconclusive (no result: uPA surface inh)
CC(=O)c1ccc(NC(=S)N2CCN(S(=O)(=O)c3ccc(F)cc3)CC2)cc1	none
CC(C)(C)c1ccc(/C=N/NC(=O)c2ccccn2)cc1	TDP1 cell noCPT inconclusive
COC(=O)Cc1ccc(N(Cc2ccccc2F)S(=O)(=O)c2ccc(C)cc2)cc1	TDP1 cell noCPT 18µM, TDP1 cell CPT 21µM
COc1cc(C(=O)Nc2ccc(Cl)c(C(F)(F)F)c2)cc(OC)c1OC	TDP1 cell noCPT 23µM, TDP1 cell CPT 15µM
